Where “and” joins values, the source holds several entries; their conditions need not be identical. Equal entries are not always repeated. Records with an inconclusive call do not appear. Some structures have more than one record in an assay (separate samples or runs), and their calls can disagree. Calls of active or inactive are those of the source. The call rests on the fitted dose curve; in most records, active means well fitted curve in the direction sought with a large enough effect; inconclusive means small, poorly fitted or top-dose-only effect, or another doubt; inactive means no such curve, though single readings can be large; an effect the other way counts as inactive or inconclusive.
How the values were obtained:
[1] = test system: SC27B; assay: qHTS profiling for inhibitors of Plasmodium falciparum proliferation (AID 504749); further: nearly all actives have a fitted effect of over 60% in size; further: potency means the concentration at half of the fitted maximal effect; conditions: P. falciparum in erythrocytes, SYBR Green DNA, 72 h; series mostly up to 28.7 µM
How it was run: (§1)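 Quantitative HTS: compounds pinned into medium, infected erythrocytes added (0.3% parasitemia, 2.5% hematocrit), 72 h culture at 37 C under 5% CO2. Saponin/Triton lysis with SYBR Green I, overnight RT, then fluorescence read.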

[2] = test system: TAB109; assay: as above; conditions: P. falciparum in erythrocytes, SYBR Green DNA, 72 h; series mostly up to 28.7 µM
How it was run: as §1

[3] = test system: TAB113; assay: as above; conditions: P. falciparum in erythrocytes, SYBR Green DNA, 72 h; series mostly up to 28.7 µM
How it was run: as §1

[4] = test system: TAB165; assay: as above; conditions: P. falciparum in erythrocytes, SYBR Green DNA, 72 h; series mostly up to 28.7 µM
How it was run: as §1

[5] = test system: W2; assay: as above; conditions: P. falciparum in erythrocytes, SYBR Green DNA, 72 h; series mostly up to 28.7 µM
How it was run: as §1

[6] = test system: CRL-7250; assay: Cytotoxic Profiling of Annotated Libraries Using Quantitative High-Throughput Screening (AID 1296008); conditions: Five cell lines viability, CellTiter-Glo ATP luminescence, 48-72 h; max response: stronger effect = lower value; further: nearly all actives have a fitted effect of over 60% in size; further: potency means the concentration at half of the fitted maximal effect; on max response: on the % scale 0 is the no-effect control and ±100 the full control effect
How it was run: (§2)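 Compounds were pin-transferred onto cells and incubated 48 or 72 hr at 37 degree Celsius, 95% humidity. CellTiter-Glo was added, plates sat 10 min at room temperature, then ATP-coupled luminescence was imaged as the viability read-out.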

[7] = test system: HEK293; assay: as above; conditions: Five cell lines viability, CellTiter-Glo ATP luminescence, 48-72 h; max response: stronger effect = lower value
How it was run: as §2

[8] = test system: HaCat; assay: as above; conditions: Five cell lines viability, CellTiter-Glo ATP luminescence, 48-72 h; max response: stronger effect = lower value
How it was run: as §2

[9] = test system: KB-3-1; assay: as above; conditions: Five cell lines viability, CellTiter-Glo ATP luminescence, 48-72 h; max response: stronger effect = lower value
How it was run: as §2

[10] = test system: NIH3T3; assay: as above; conditions: Five cell lines viability, CellTiter-Glo ATP luminescence, 48-72 h; max response: stronger effect = lower value
How it was run: as §2

[11] = test system: HACAT; assay: qHTS assay to identify novel small-molecules to repurpose for Merkel cell carcinoma treatment (AID 1296009); conditions: MCC and control cell lines, CellTiter-Glo viability, 72 h; series mostly up to 44.8 µM; further: nearly all actives have a fitted effect of over 60% in size
How it was run: (§3)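 Viability readout: ATP luminescence (CellTiter-Glo) after 72 hr drug exposure at 37 degree celsius. Dose-response format was 8 points for NPC and 11 points for MIPE; data normalized to in-plate controls.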

[12] = test system: MCC-13; assay: as above; conditions: MCC and control cell lines, CellTiter-Glo viability, 72 h; series mostly up to 46 µM
How it was run: as §3

[13] = test system: MCC-26; assay: as above; conditions: MCC and control cell lines, CellTiter-Glo viability, 72 h; series mostly up to 46 µM
How it was run: as §3

[14] = test system: MKL-1; assay: as above; conditions: MCC and control cell lines, CellTiter-Glo viability, 72 h; series mostly up to 46 µM
How it was run: as §3

[15] = test system: MKL-2; assay: as above; conditions: MCC and control cell lines, CellTiter-Glo viability, 72 h; series mostly up to 46 µM
How it was run: as §3

[16] = test system: NIH3T3; assay: as above; conditions: MCC and control cell lines, CellTiter-Glo viability, 72 h; series mostly up to 44.8 µM
How it was run: as §3

[17] = test system: UISO; assay: as above; conditions: MCC and control cell lines, CellTiter-Glo viability, 72 h; series mostly up to 46 µM
How it was run: as §3

[18] = test system: WaGa; assay: as above; conditions: MCC and control cell lines, CellTiter-Glo viability, 72 h; series mostly up to 46 µM
How it was run: as §3

[19] = test system: C33A; assay: Primary qHTS to identify gynecologic anti-cancer compounds using libraries of approved drugs and bioactive compounds (AID 1345084); conditions: Gynecologic cancer cell panel viability, ATPlite luminescence, 48 h; series mostly up to 57.5 µM; further: on the % scale 0 is the no-effect control and ±100 the full control effect; nearly all actives have a fitted effect of over 55% in size
How it was run: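 Measured: luminescence after ATPlite addition (15 min, RT). Exposure: 48 h, 37 C, 5% CO2.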

[20] = test system: HEK293T; assay: qHTS assay to identify novel small-molecules to repurpose for Merkel cell carcinoma treatment (AID 1296009); conditions: MCC and control cell lines, CellTiter-Glo viability, 72 h; at 44.8 µM (top of the series) unless noted; further: nearly all actives have a fitted effect of over 60% in size
How it was run: as §3

Cc1cc(C(C)(C)C)cc(C)c1CC1=NCCN1
active: Potency [5] 4.05 µM
inactive: Potency [1] | Potency [2] | Potency [3] | Potency [4] | max response [6] -1.37% and -2.32% | max response [7] -19.6% and -11.6% | outcome [8] inactive; activator | max response [9] 3.71% and 6.55% | max response [10] -2.36% | outcome [10] | outcome [11] inactive; activator | Potency [12] | Potency [13] | Potency [14] | Potency [15] | outcome [16] | Potency [17] | Potency [18] | Potency [19]

COc1ccc(CCN(C)CCCC(C#N)(c2ccc(OC)c(OC)c2)C(C)C)cc1OC (stereo not drawn)
inactive: Potency [1] | Potency [3] | Potency [4] | max response [6] -3.47% and -1.73% | max response [7] -14.8% | max response [8] -28.3% | outcome [8] | max response [9] -13.1% and 17.7% | max response [10] -15.4% and 3.75% | outcome [11] | Potency [12] | Potency [13] | Potency [14] | Potency [15] | Potency [17] | Potency [18] | Potency [19]

Cc1ccc(C(=O)Nc2ccc(S(=O)(=O)O)c3cc(S(=O)(=O)O)cc(S(=O)(=O)O)c23)cc1NC(=O)c1cccc(NC(=O)Nc2cccc(C(=O)Nc3cc(C(=O)Nc4ccc(S(=O)(=O)O)c5cc(S(=O)(=O)O)cc(S(=O)(=O)O)c45)ccc3C)c2)c1
inactive: Potency [1] | Potency [3] | Potency [4] | Potency [5] | max response [6] 0.897% | outcome [7] | outcome [8] | max response [9] 9.63% and 6.6% | max response [10] -7.7% | outcome [10] | outcome [11] | outcome [20] | Potency [12] | Potency [13] | Potency [14] | Potency [15] | outcome [16] | Potency [17] | Potency [18] | Potency [19]

CN(CCOc1ccc(NS(C)(=O)=O)cc1)CCc1ccc(NS(C)(=O)=O)cc1
inactive: Potency [1] | Potency [2] | Potency [3] | Potency [4] | Potency [5] | outcome [6] | outcome [7] | max response [8] 2.47% | outcome [8] | max response [9] -3.43% | outcome [10] | outcome [11] | outcome [20] | Potency [12] | Potency [13] | Potency [14] | Potency [15] | outcome [16] | Potency [17] | Potency [18] | Potency [19]

CN(C)CCC=C1c2ccccc2C=Cc2ccccc21
active: Potency [5] 1.2 µM | Potency [7] 26.4 µM
inactive: max response [6] -6.55% | outcome [8] | max response [9] -7.06% and -14.3% | max response [10] -0.444% | outcome [11] | Potency [12] | Potency [13] | Potency [14] | Potency [17] | Potency [18] | Potency [19]

CC(C)Cc1ccc(C(C)C(=O)O)cc1 (stereo not drawn)
inactive: Potency [1] | Potency [2] | Potency [3] | Potency [4] | Potency [5] | max response [6] -13.3% and 3.74% | max response [7] 1.58% and -3.42% | max response [8] -14.1% | outcome [8] | max response [9] 1.49% and -2.93% | max response [10] 2.78% | outcome [10] | outcome [11] | Potency [12] | Potency [13] | Potency [14] | Potency [15] | outcome [16] inactive [at 17.4 µM] | Potency [17] | Potency [18] | Potency [19]

O=C(CCCN1CCC(O)(c2ccc(Cl)cc2)CC1)c1ccc(F)cc1
inactive: max response [6] -7.49% and -12% | max response [8] 2.18% | outcome [8] | max response [9] 1.13% | outcome [10] | outcome [11] | Potency [12] | Potency [13] | Potency [14] | Potency [15] | outcome [16] | Potency [17] | Potency [18] | Potency [19]
active: Potency [7] 18.8 µM | Potency [10] 21.1 µM

Cc1cn([C@H]2C[C@H](N=[N+]=[N-])[C@@H](CO)O2)c(=O)[nH]c1=O
inactive: Potency [1] | Potency [2] | Potency [3] | Potency [4] | Potency [5] | Potency [19]

CC(COc1ccccc1)N(CCCl)Cc1ccccc1 (stereo not drawn)
inactive: Potency [19]
active: Potency [5] 6.01 µM

CC(C)C(=O)Nc1ccc([N+](=O)[O-])c(C(F)(F)F)c1
inactive: Potency [1] | Potency [2] | Potency [3] | Potency [4] | Potency [5] | max response [6] -19.8% | outcome [8] | max response [9] -17.3% and -13.1% | max response [10] -15.1% | outcome [10] | outcome [11] | Potency [12] | Potency [13] | Potency [14] | Potency [15] | outcome [16] | Potency [17] | Potency [19]

CCC1(c2ccccc2)C(=O)NCNC1=O
inactive: Potency [1] | Potency [2] | Potency [3] | Potency [4] | Potency [5] | Potency [19]

CC(C(=O)O)c1cccc(C(=O)c2ccccc2)c1 (stereo not drawn)
inactive: outcome [11] | Potency [12] | Potency [13] | Potency [14] | Potency [15] | outcome [16] | Potency [17] | Potency [18]

— PubChem BioAssay (NCATS)
